Compound activity (PubChem BioAssay)
Shown are actives, neighbours in structure and some others; about 11% of the full set was active somewhere.
Pf growth 48h – P. falciparum growth inhibition at 48 hours (one generation); P. falciparum luciferase growth in erythrocytes, 48 h; Potency, µM (highest dose often 28.7 µM), inactives show at the top dose activity change, negative = inhibition, most hits filed as inhibitors; 310,000 compounds, 5.9% hits; also: % is scaled to controls: 0 for no effect and ±100 for the full control effect
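A one-generation exposure of luciferase-tagged malaria parasites in RPMI 1640/Albumax erythrocyte culture, 37 C and 5% CO2. Inhibition is inferred from decreased luminescence after adding detection reagent.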
HCV inhibitor – HCV inhibition. Huh7.5.1 HCVcc-Cre infection, luciferase reporter, 44 h. Potency, µM (top dose mostly 41.8 µM), inactives show at the top dose activity change, negative = inhibition, hits mostly inhibitors. 340,000 compounds, 3.4% hits. AID 651820; also: % is scaled to controls: 0 for no effect and ±100 for the full control effect
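1,000 cells/well; 4 h culture; + compound; + HCVcc-Cre (~0.5 moi); 44 h; luciferase substrate, RT 15 min; read 15 sec.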
Pf growth 96h – P. falciparum growth inhibition at 96 hours | Potency, µM (highest dose often 28.7 µM), for the others: at the highest dose activity change, negative = inhibition, actives largely listed as inhibitors | P. falciparum luciferase reporter growth, 96 h | 320,000 compounds, 6.9% hits | AID 504834; also: % is scaled to controls: 0 for no effect and ±100 for the full control effect
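Two parasite generations (96 h, 37 C, 5% CO2) of compound exposure in infected erythrocytes (0.05% parasitemia, 2% hematocrit). Luciferase-reporter P. falciparum; decreased luminescence indicates inhibited growth, aimed at apicoplast-acting delayed death.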
NS1 function inh – blocks influenza NS1 protein function. Potency, µM (series often up to 46.1 µM), without a hit: at the highest dose activity, positive = more growth. 270,000 compounds, 0.4% hits. AID 2326; calls by dose curve; also: actives are rising curves; nearly all actives have a fitted effect of over 50% in size
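S. cerevisiae expressing influenza A NS1, grown in glucose, washed, then diluted 1:100 into pH 6.0 -URA galactose medium with 23 nl compound. Growth recovery read as OD600; NS1-free strain serves as control.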
Vaccinia mCherry – vaccinia inhibition (mCherry reporter); Vaccinia virus mCherry reporter infection, fluorescence; Potency, µM (top dose mostly 36.5 µM), for the others: at the highest dose activity change, negative = inhibition, usual class: inhibitors; 310,000 compounds, 0.63% hits; calls by dose curve; tested in A549 cells; also: % is scaled to controls: 0 for no effect and ±100 for the full control effect; nearly all actives have a fitted effect of over 35% in size
Vaccinia Venus – vaccinia inhibition (Venus reporter); Vaccinia virus Venus reporter expression, fluorescence; Potency, µM (top dose mostly 36.5 µM), without a hit: top-dose activity change, negative = inhibition, usual class: inhibitors; 330,000 compounds, 0.46% hits; calls by dose curve; tested in A549 cells; also: % is scaled to controls: 0 for no effect and ±100 for the full control effect; nearly all actives have a fitted effect of over 30% in size
Numbers without * were called inactive; i = inactive; ? = inconclusive; nt = no result given; [ ] = dose if it differs, or a comment. Unless noted, calls follow the shape of the dose curve; as a rule, active = well fitted inhibition curve with a large enough effect; inconclusive = small, poorly fitted or top-dose-only effect, or another doubt; inactive = no such curve, though single readings can be large or run the other way. Potency is read from the fitted curve at half-maximal effect.

SMILES | Pf growth 48h | HCV inhibitor | Pf growth 96h | NS1 function inh | Vaccinia mCherry | Vaccinia Venus
COc1ccc2c(c1)OC[C@H]1[C@H]2N2C(=O)CN(Cc3ccccc3)C(=O)[C@@]2(C)[C@H]1c1ccccc1 | nt | ? | nt | nt | -25% | -25%
O=C(NCCSCc1ccco1)Nc1ccc(Cl)cc1 | 67% | -12% | nt | -32% | nt | -14%
CC(C)CC1Nc2ncnc(N3CCN(c4ccccn4)CC3)c2N(Cc2ccc(Br)cc2)C1=O (configuration not stated) | 7.4µM* | 25µM* | 8.3µM* | nt | -24% | ?
O=C(Nc1ccc(Cn2cccn2)cc1)c1ccc(COc2ccccc2Br)cc1 | -30% | 13µM* | 12µM* | 4% | ? | ?
N#C/C(=C(/O)COC(=O)CSc1ccc(Cl)cc1)c1nc2ccccc2[nH]1 | 35% | 0% | 59% | 11% | -9% | -20%
COc1cc2cc(C(=O)N3CCOCC3)cc(-c3ccc(C)cc3)c2cc1OC | ? | ? | 8.3µM* | 2% | nt | nt
CCCn1c(-c2cccc(F)c2)nc2c1c(=O)[nH]c(=O)n2Cc1ccccc1 | -4% | 4% | -29% | 8% | i | -7%
CCn1c2ccccc2c2cc(NC(=O)C(=O)NCC3CCCO3)ccc21 (configuration not stated) | ? | ? | -6% | -2% | -9% | -27%
COc1ccc(S(=O)(=O)Cc2ccc(C(=O)N3CCN(c4cc(Cl)ccc4C)CC3)o2)cc1 | nt | 8% | 13µM* | -39% | 4% | -11%
CCOc1ccc(NS(=O)(=O)c2ccc(NC(=O)c3ccccn3)cc2)cc1 | ? | ? | -31% | nt | nt | nt
CC(c1ccccc1)C1OCC(C[N+]2(C)CCCCC2)O1 (configuration not stated) | -12% | 22% | -24% | nt | -11% | 0%
O=C(c1ccco1)c1cn(CC(=O)N2CCCCC2)c2ccccc12 | 25% | -2% | 1.7µM* | -11% | -6% | -8%
COc1ccc(OC)c(C2C3=C(CC(C)(C)CC3=O)Nc3nnnn32)c1 (configuration not stated) | ? | 20% | ? | 5% | -12% | -15%
CC(C)CCNc1nnnc2c1sc1nc(N3CCOCC3)c3c(c12)CC(C)(C)SC3 | ? | -2% | nt | 14% | i | -8%
COc1ccc(N(C)S(=O)(=O)c2ccc3c(c2)oc(=O)n3C)cc1 | -10% | 1% | 7.4µM* | 6% | nt | nt
O=C(NCc1n[nH]c(=S)n1-c1ccc([N+](=O)[O-])cc1)c1ccc(S(=O)(=O)N2CCOCC2)cc1 | 6% | 26% | 6.6µM* | nt | -15% | -17%
COC(=O)c1cccc(NC(=O)CN2CCN(c3ccc(OC)cc3)CC2)c1 | -17% | -24% | -21% | -10% | nt | nt
Cc1cc(C)nc(/N=C(\N)Nc2ccc(OCc3ccccc3)cc2)n1 | ? | 10µM* | 47% | 5% | ? | ?
COc1ccc(NC(=O)Cc2c(SC)c3ccccc3n2Cc2ccccc2)cc1 | 12µM* | 16% | 7.4µM* | -2% | -15% | ?
COc1ccc(N(CC(=O)N2CCN(c3ccccc3F)CC2)S(=O)(=O)c2c(C)n[nH]c2C)cc1 | ? | 2% | ? | nt | -9% | -15%
Cc1cc(C)cc(NS(=O)(=O)c2ccc3c(c2)c(=O)n(C)c(=O)n3C)c1 | 12µM* | 6.3µM* | nt | 4% | 5.6µM* | 5µM*
COC(=O)c1ccc(C(C(=O)NC2CCCCC2)N(CCc2ccccc2)C(=O)Cc2cccs2)cc1 (configuration not stated) | 21% | 8% | ? | -4% | -16% | -2%
COC(=O)c1c(NC(=O)c2ccco2)sc2c1CCN(C(C)=O)C2 | ? | ? | ? | -9% | -23% | -19%
COc1cccc2sc(Nc3nnc(-c4cccs4)o3)nc12 | ? | ? | 144% | -123% | ? | ?
CCOC(=O)C1CCCN(Cc2ccc(-c3ccccc3)cc2)C1 (configuration not stated) | 0% | -10% | 20% | -29% | nt | nt
SMILES | Pf growth 48h | HCV inhibitor | Pf growth 96h | NS1 function inh | Vaccinia mCherry | Vaccinia Venus
C=CC(=O)Nc1cccc(Oc2ccnc(Nc3ccc(N4CCN(C)CC4)cc3)n2)c1 | nt | -21% | nt | nt | ? | 3.5µM*
O=c1[nH]c2cc3c(cc2cc1C(c1nnnn1Cc1ccccc1)N1CCN2CCCC2C1)OCCO3 (configuration not stated) | ? | 2% | 12µM* | ? | i | -15%
O=C(O)/C=C/c1cnc[nH]1 | -20% | ? | 2% | -6% | i | -14%
Cc1ncc(CO)c(/C=N/NC(=S)Nc2ccc(C(C)C)cc2)c1O | ? | 11µM* | 12µM* | 9% | -20%[7.34 µM] | -2%[7.34 µM]
Cc1cccc(NC(=S)NC(=O)c2ccc(Br)o2)c1C | -14% | -13% | -20% | 9% | -12% | 3%
COc1ccc(S(=O)(=O)Nc2cccc(-c3ccc(N4CCCC4)nn3)c2)c(OC)c1 | nt | nt | nt | nt | -28% | -28%
COc1ccc(-c2cc(C(F)(F)F)nc(NCc3cccs3)n2)cc1 | ? | ? | ? | 10% | i | -11%
CCN(CC)c1cc(C)c2cc(NC(=O)c3ccccc3OC)ccc2n1 | ? | 10µM* | 9.3µM* | nt | -18% | ?
Cc1cc(C)nc(NS(=O)(=O)c2ccc(NC(=S)NC(=O)C3CCCC3)cc2)n1 | nt | -1% | 15% | 4% | ? | 10µM*
COc1ccc(S(=O)(=O)Cc2ccc(C(=O)N3CCN(c4cccc(C)c4C)CC3)o2)cc1 | ? | ? | 0% | -24% | i | -22%
Cc1ccc(NC(=O)c2cc(C)nn2-c2ccccc2)cc1 | nt | -6% | 13µM* | 0% | -12% | -12%
CCN1CCN(c2cc(C)c3cc(NC(=O)c4ccc(Br)o4)ccc3n2)CC1 | 2.3µM* | ? | 25% | -2% | -7% | -27%
Cc1ccccc1CN1C(=O)c2ccccc2S(=O)c2ccc(C(=O)NCCCN3CCOCC3)cc21 (configuration not stated) | ? | ? | 1.5µM* | 6% | -19%[7.34 µM] | -14%[7.34 µM]
COc1ccc(C(C)=O)cc1CN1C(=O)NC2(CCCCCC2)C1=O | 6% | 1% | nt | -2% | nt | nt
CN1C(=O)N(CC(=O)Nc2cccc(S(=O)(=O)N(C)c3ccccc3)c2)C(=O)C12CCCCC2 | 15µM* | 4µM* | ? | nt | -17% | -25%
CCN(CC)S(=O)(=O)c1ccc(OCC(=O)NCc2ccco2)cc1 | 3% | -6% | -13% | 3% | i | -11%
O=C(CN1N=C(c2ccc(Cl)cc2)CCC1=O)NCCc1ccc(Cl)cc1 | nt | nt | nt | nt | -9% | -1%
O=C1[C@@H]2Cc3c([nH]c4ccccc34)[C@@H](c3ccccc3)N2C(=O)[C@@H]2Cc3c([nH]c4ccccc34)[C@@H](c3ccccc3)N12 | ? | -8%[8.37 µM] | 2.6µM* | ? | nt | nt
Cc1nnc(Sc2c(N)n(C)c(=O)[nH]c2=O)s1 | 42% | 7% | 48% | -13% | nt | nt
CN(C)CCCNC(=O)/C(=C/c1ccc(-c2ccc([N+](=O)[O-])cc2)o1)NC(=O)c1ccccc1 | ? | ? | ? | -7% | nt | nt
Cc1ccc(CS(=O)(=O)c2ncc(Cl)c(C(=O)Nc3nnc(C(C)C)s3)n2)cc1 | 20% | ? | ? | 3% | 10%[7.34 µM] | -9%
CC(C)Cn1c(N)c(C(=O)CSc2nc3ncc(Cl)cc3[nH]2)c(=O)n(C)c1=O | ? | ? | 10µM* | nt | i | -8%
